In the supplement of paper PMC6555819:

Legend:
Experiment in all cases: PBM binding z-score (relative to random genomic background probes); higher = stronger binding; sequences stand for … in GC…GCGATTGACAGCGTAGAATGAAGG
[1] = test system: RARb homodimer (NR concentration 270 nM)
Procedure, shortened: (§1)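 Ligand-free nuclear receptor dimers were applied to custom Agilent 4×180K protein-binding microarrays whose double-stranded probes carried direct-repeat seeds, single-nucleotide variants, half-site ablations and random human genomic background sequences in 34-nt variable regions. Incubation lasted 1 h. Binding z-scores were computed against the random background probes from regression-normalized fluorescence.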

[2] = test system: RARg:RXRa (NR concentration 270 nM, RXRa partner concentration 90 nM)
Procedure, shortened: as §1

[3] = test system: RARg homodimer (NR concentration 270 nM)
Procedure, shortened: as §1

[4] = test system: RXRa DBDmut IVT, anti-RXR (DBD mutation: RXRa K156A/R161A, NR concentration 90 nM)
Procedure, shortened: as §1

[5] = test system: RXRa homodimer (NR concentration 180 nM)
Procedure, shortened: as §1

[6] = test system: THRa:RXRa (NR concentration 90 nM, RXRa partner concentration 90 nM)
Procedure, shortened: as §1

[7] = test system: THRa homodimer (NR concentration 90 nM)
Procedure, shortened: as §1

[8] = test system: VDR:RXRa (NR concentration 270 nM, RXRa partner concentration 90 nM)
Procedure, shortened: as §1

[9] = test system: VDR homodimer (NR concentration 270 nM)
Procedure, shortened: as §1

CGAACTAGGTCACGAAAGGTCAAAGTCGAATGAC
PBM binding z-score [1]: 6.05 | PBM binding z-score [2]: 7.91 | PBM binding z-score [3]: 8.67 | PBM binding z-score [4]: 2.37 | PBM binding z-score [5]: 8.55 | PBM binding z-score [6]: 5.01 | PBM binding z-score [7]: 2.52 | PBM binding z-score [8]: 6.89 | PBM binding z-score [9]: 3.39

TCTTGAAGATCAAAGGTTAAGAAAGCCGAAGCCT
PBM binding z-score [1]: 1.32 | PBM binding z-score [2]: 2.04 | PBM binding z-score [3]: 0.685 | PBM binding z-score [4]: 0.731 | PBM binding z-score [5]: 3.74 | PBM binding z-score [6]: 1.37 | PBM binding z-score [7]: -0.659 | PBM binding z-score [8]: 1.64 | PBM binding z-score [9]: -0.364

ACTATTAGTTGAGACGAGGGCAACCGGTAGGTTG
PBM binding z-score [1]: 1.42 | PBM binding z-score [2]: 0.949 | PBM binding z-score [3]: 0.676 | PBM binding z-score [4]: 0.457 | PBM binding z-score [5]: 0.675 | PBM binding z-score [6]: 2.69 | PBM binding z-score [7]: 0.339 | PBM binding z-score [8]: 0.837 | PBM binding z-score [9]: 1.07

TGAATGAGGTTATAAGTTCAGGGAACGTTGCAAA
PBM binding z-score [1]: 2.54 | PBM binding z-score [2]: 4.88 | PBM binding z-score [3]: 2.27 | PBM binding z-score [4]: 1.49 | PBM binding z-score [5]: 3.46 | PBM binding z-score [6]: 2.58 | PBM binding z-score [7]: 0.487 | PBM binding z-score [8]: 3.67 | PBM binding z-score [9]: 2.85

CCAGACAGGTGAGAAGCTAACTCAGCCTCGATTA
PBM binding z-score [1]: 0.0853 | PBM binding z-score [2]: -0.181 | PBM binding z-score [3]: 0.0316 | PBM binding z-score [4]: -0.135 | PBM binding z-score [5]: 0.129 | PBM binding z-score [6]: 0.183 | PBM binding z-score [7]: -0.194 | PBM binding z-score [8]: -0.228 | PBM binding z-score [9]: -0.0982

CATTACGGGTCACGAGGTTATAGCACGACGAGCG
PBM binding z-score [1]: 4.22 | PBM binding z-score [2]: 6.35 | PBM binding z-score [3]: 5.8 | PBM binding z-score [4]: 2.21 | PBM binding z-score [5]: 8.02 | PBM binding z-score [6]: 3.82 | PBM binding z-score [7]: 1.56 | PBM binding z-score [8]: 5.57 | PBM binding z-score [9]: 2.52

GCTATTAGTTGAAAGGGCAACCGGATGATTCTCG
PBM binding z-score [1]: 2.11 | PBM binding z-score [2]: 1.41 | PBM binding z-score [3]: 1.33 | PBM binding z-score [4]: 0.824 | PBM binding z-score [5]: 1.22 | PBM binding z-score [6]: 0.688 | PBM binding z-score [7]: -0.119 | PBM binding z-score [8]: 0.47 | PBM binding z-score [9]: 0.228

ACTAGTTCGTCAGCTGAGGTCACACACAATTCGG
PBM binding z-score [1]: 4.27 | PBM binding z-score [2]: 4.08 | PBM binding z-score [3]: 3.93 | PBM binding z-score [4]: 3.38 | PBM binding z-score [5]: 4.37 | PBM binding z-score [6]: 4.66 | PBM binding z-score [7]: 5.07 | PBM binding z-score [8]: 4.7 | PBM binding z-score [9]: 4.73

TGAATGAGGTTAAAGATCAGGGAGCGTGGCGTCG
PBM binding z-score [1]: 0.534 | PBM binding z-score [2]: 1.95 | PBM binding z-score [3]: 0.676 | PBM binding z-score [4]: 0.869 | PBM binding z-score [5]: 3.86 | PBM binding z-score [6]: 2.43 | PBM binding z-score [7]: 0.271 | PBM binding z-score [8]: 1.74 | PBM binding z-score [9]: -0.0422

CAAACTAGGTCAAGACGTCAAAGTCCGCTTCCCG
PBM binding z-score [1]: 3.2 | PBM binding z-score [2]: 4.09 | PBM binding z-score [3]: 4.74 | PBM binding z-score [4]: 1.65 | PBM binding z-score [5]: 3 | PBM binding z-score [6]: 2.68 | PBM binding z-score [7]: 0.895 | PBM binding z-score [8]: 1.62 | PBM binding z-score [9]: 0.581

CTCGAAAGGTCGGGTGAGGTGAGTATACGGATAA
PBM binding z-score [1]: 3.12 | PBM binding z-score [2]: 3.42 | PBM binding z-score [3]: 3.43 | PBM binding z-score [4]: 0.73 | PBM binding z-score [5]: 3.05 | PBM binding z-score [6]: 5.11 | PBM binding z-score [7]: 1.91 | PBM binding z-score [8]: 3.18 | PBM binding z-score [9]: 0.829

TCTTGTATATCAATAGAGGTTAAGAAAGTGCGCT
PBM binding z-score [1]: 1.38 | PBM binding z-score [2]: 0.864 | PBM binding z-score [3]: 0.687 | PBM binding z-score [4]: 1.05 | PBM binding z-score [5]: 1.58 | PBM binding z-score [6]: 1.72 | PBM binding z-score [7]: -0.0174 | PBM binding z-score [8]: 2.14 | PBM binding z-score [9]: 0.47

CGAACTAGGTTATCCAGGACAGTGAATACATTGA
PBM binding z-score [1]: 0.559 | PBM binding z-score [2]: 0.544 | PBM binding z-score [3]: 1.04 | PBM binding z-score [4]: 0.958 | PBM binding z-score [5]: 0.343 | PBM binding z-score [6]: 2.45 | PBM binding z-score [7]: 1.19 | PBM binding z-score [8]: 1.57 | PBM binding z-score [9]: 0.455

TAGCCTAGGTCATGGGTCAGTATACCACGCGAAC
PBM binding z-score [1]: 3.88 | PBM binding z-score [2]: 5.09 | PBM binding z-score [3]: 5.02 | PBM binding z-score [4]: 0.71 | PBM binding z-score [5]: 4.72 | PBM binding z-score [6]: 3.51 | PBM binding z-score [7]: 1.65 | PBM binding z-score [8]: 3.31 | PBM binding z-score [9]: 1.29

TGAATGAGGCTATAAGATCAGGGAACGTTGCAAA
PBM binding z-score [1]: -0.742 | PBM binding z-score [2]: -0.102 | PBM binding z-score [3]: 0.256 | PBM binding z-score [4]: -1.09 | PBM binding z-score [5]: -0.0491 | PBM binding z-score [6]: -0.134 | PBM binding z-score [7]: -0.324 | PBM binding z-score [8]: -0.38 | PBM binding z-score [9]: -0.554

TCTGCTAGTTCAGTTGGTCAGCTAACGAGCTGCC
PBM binding z-score [1]: 0.296 | PBM binding z-score [2]: -0.136 | PBM binding z-score [3]: 0.0684 | PBM binding z-score [4]: 0.659 | PBM binding z-score [5]: -0.391 | PBM binding z-score [6]: -0.312 | PBM binding z-score [7]: -0.718 | PBM binding z-score [8]: -0.158 | PBM binding z-score [9]: -0.523

ATCTTTAGGTAAAGATAGTTCAGTGAATGCAAAT
PBM binding z-score [1]: 0.997 | PBM binding z-score [2]: 0.713 | PBM binding z-score [3]: 0.798 | PBM binding z-score [4]: 0.388 | PBM binding z-score [5]: 0.298 | PBM binding z-score [6]: 1.23 | PBM binding z-score [7]: 0.203 | PBM binding z-score [8]: 0.897 | PBM binding z-score [9]: 0.742

TCATATAGGTAATACAGGTGGAAGTCGGCATCTA
PBM binding z-score [1]: 0.159 | PBM binding z-score [2]: 0.56 | PBM binding z-score [3]: 0.449 | PBM binding z-score [4]: 1.5 | PBM binding z-score [5]: 1.31 | PBM binding z-score [6]: 0.353 | PBM binding z-score [7]: 0.0491 | PBM binding z-score [8]: 1.14 | PBM binding z-score [9]: 0.547

TCTTGTAGATCAATGGAGGTTAAGAAAGTGCGCT
PBM binding z-score [1]: 0.785 | PBM binding z-score [2]: 0.419 | PBM binding z-score [3]: 0.147 | PBM binding z-score [4]: 0.79 | PBM binding z-score [5]: 0.919 | PBM binding z-score [6]: 2.03 | PBM binding z-score [7]: -0.299 | PBM binding z-score [8]: 1.38 | PBM binding z-score [9]: 0.227

CCTAGCAGGCCAATCTGGGTCACTCATGGCTTGA
PBM binding z-score [1]: 2.19 | PBM binding z-score [2]: 0.859 | PBM binding z-score [3]: 1.37 | PBM binding z-score [4]: 0.157 | PBM binding z-score [5]: 0.53 | PBM binding z-score [6]: 3.19 | PBM binding z-score [7]: 0.363 | PBM binding z-score [8]: 0.303 | PBM binding z-score [9]: 0.00452

CGTCAAAGTTCAACTTAGGTAACGTAAAGCACGC
PBM binding z-score [1]: 4.13 | PBM binding z-score [2]: 6.16 | PBM binding z-score [3]: 6.72 | PBM binding z-score [4]: 4.76 | PBM binding z-score [5]: 5.38 | PBM binding z-score [6]: 5.19 | PBM binding z-score [7]: 0.769 | PBM binding z-score [8]: 4.56 | PBM binding z-score [9]: 4.21

ATCTCCAGGTAACCAAGTTCAGTGAATGCCGAAC
PBM binding z-score [1]: 1.58 | PBM binding z-score [2]: 0.664 | PBM binding z-score [3]: 0.86 | PBM binding z-score [4]: 1.06 | PBM binding z-score [5]: 0.486 | PBM binding z-score [6]: 1.96 | PBM binding z-score [7]: 1.31 | PBM binding z-score [8]: 4.4 | PBM binding z-score [9]: 3.04

CCTACTGGGCCATTCAGCGGTCATTGATCATATG
PBM binding z-score [1]: 1.85 | PBM binding z-score [2]: 1.97 | PBM binding z-score [3]: 1.02 | PBM binding z-score [4]: -0.0941 | PBM binding z-score [5]: -0.0428 | PBM binding z-score [6]: 0.283 | PBM binding z-score [7]: 0.0718 | PBM binding z-score [8]: -0.109 | PBM binding z-score [9]: 0.166

GGAACGAGGGCAAAGTTGCTAGCATCTGTCGACG
PBM binding z-score [1]: 1.09 | PBM binding z-score [2]: 1.27 | PBM binding z-score [3]: 1.73 | PBM binding z-score [4]: 2.63 | PBM binding z-score [5]: 1.07 | PBM binding z-score [6]: 0.852 | PBM binding z-score [7]: -0.505 | PBM binding z-score [8]: 1.01 | PBM binding z-score [9]: 1.46

GAAGACAGGTGAAACGCAGGTAACTCAGGGTGGC
PBM binding z-score [1]: 0.467 | PBM binding z-score [2]: 0.851 | PBM binding z-score [3]: 0.0189 | PBM binding z-score [4]: -0.671 | PBM binding z-score [5]: 0.66 | PBM binding z-score [6]: 1.49 | PBM binding z-score [7]: -0.0479 | PBM binding z-score [8]: -0.438 | PBM binding z-score [9]: -0.373

GCTCCGAGGACAAGGTCAGAGCTTTGTCCGTAGA
PBM binding z-score [1]: 3.24 | PBM binding z-score [2]: 3.01 | PBM binding z-score [3]: 3.47 | PBM binding z-score [4]: 1.05 | PBM binding z-score [5]: 2.25 | PBM binding z-score [6]: 3.55 | PBM binding z-score [7]: 2.3 | PBM binding z-score [8]: 1.43 | PBM binding z-score [9]: 0.674
